Assay results published in PubChem BioAssay (NCATS).
Records with an inconclusive call do not appear. Entries that show only a call come without a potency. A number with no mark means an inactive call. The source made the active and inactive calls. Calls follow the shape of the dose curve; as a rule, active = well fitted curve in the direction sought with a large enough effect; inconclusive = small, poorly fitted or top-dose-only effect, or another doubt; inactive = no such curve, though single readings can be large; an effect the other way counts as inactive or inconclusive.

Experiments:
[1] = biological target: Ubiquitin carboxyl-terminal hydrolase 1 (Homo sapiens) (UniProt O94782); assay: Inhibitors of USP1/UAF1: Pilot qHTS (AID 504865);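 also: rhodamine fluorescence freed from ubiquitin-rhodamine substrate followed over time; top concentration of the series differs between compounds; nearly all actives have a fitted effect of over 35% in size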
Ubiquitin carboxyl-terminal hydrolase 1 (Homo sapiens), sequence (O94782 whole entry, looked up): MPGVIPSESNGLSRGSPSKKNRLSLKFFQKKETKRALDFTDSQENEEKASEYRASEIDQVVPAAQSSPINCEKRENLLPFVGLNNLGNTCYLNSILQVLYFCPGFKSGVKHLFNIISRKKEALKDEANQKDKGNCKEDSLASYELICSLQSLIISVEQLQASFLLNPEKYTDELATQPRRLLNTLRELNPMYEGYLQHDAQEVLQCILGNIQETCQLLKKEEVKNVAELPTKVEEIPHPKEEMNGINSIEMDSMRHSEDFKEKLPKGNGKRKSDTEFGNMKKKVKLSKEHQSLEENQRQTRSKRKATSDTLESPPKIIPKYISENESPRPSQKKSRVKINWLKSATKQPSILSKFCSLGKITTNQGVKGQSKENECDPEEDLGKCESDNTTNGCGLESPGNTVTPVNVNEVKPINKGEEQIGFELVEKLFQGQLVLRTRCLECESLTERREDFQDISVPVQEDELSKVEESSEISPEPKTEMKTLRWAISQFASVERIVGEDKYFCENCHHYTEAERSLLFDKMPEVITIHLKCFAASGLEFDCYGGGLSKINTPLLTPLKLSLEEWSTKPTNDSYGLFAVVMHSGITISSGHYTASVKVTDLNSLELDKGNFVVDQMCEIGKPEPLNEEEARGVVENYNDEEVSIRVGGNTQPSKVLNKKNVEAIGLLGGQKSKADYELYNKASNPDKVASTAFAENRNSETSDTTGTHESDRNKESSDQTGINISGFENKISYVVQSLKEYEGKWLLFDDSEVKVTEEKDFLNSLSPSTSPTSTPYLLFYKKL
Summary of the method: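 In 50mM HEPES pH 7.8 containing 0.5mM EDTA, 1mM TCEP, 0.1 mg/ml BSA and 0.01% Tween-20, 1nM USP1/UAF1 is exposed to compound for 15 min, then Ub-Rho (150nM final) is added and fluorescence is read over time.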

[2] = S16 Schwann cell PMP22 intronic element firefly luciferase assay (AID 624032); also: nearly all actives have a fitted effect of over 30% in size; also: potency is read from the fitted curve at half-maximal effect
Summary of the method: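 Rat S16 Schwann cells stably carrying a PMP22 intronic element-driven Fluc reporter were seeded overnight, then exposed to compounds for 24 h at 37 °C. Luminescence was normalized to PTC124 (positive control) and DMSO (0% activity).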

3D7 = assay: qHTS profiling for inhibitors of Plasmodium falciparum proliferation (AID 504749); also: nearly all actives have a fitted effect of over 60% in size; also: potency is read from the fitted curve at half-maximal effect; conditions: P. falciparum in erythrocytes, SYBR Green DNA, 72 h; series mostly up to 28.7 µM
Summary of the method: (§1)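 P. falciparum-infected erythrocytes (0.3% parasitemia, 2.5% hematocrit final) were exposed to compounds for 72 h at 37 C in 5% CO2, then lysed with SYBR Green buffer overnight at room temperature; parasite DNA fluorescence was normalized to artemisinin and DMSO controls.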

AA1029 = assay: as above; conditions: P. falciparum in erythrocytes, SYBR Green DNA, 72 h; series mostly up to 28.7 µM
Summary of the method: as §1

AS120 = assay: as above; conditions: P. falciparum in erythrocytes, SYBR Green DNA, 72 h; series mostly up to 28.7 µM
Summary of the method: as §1

ATS189 = assay: as above; conditions: P. falciparum in erythrocytes, SYBR Green DNA, 72 h; series mostly up to 28.7 µM
Summary of the method: as §1

ATS95 = assay: as above; conditions: P. falciparum in erythrocytes, SYBR Green DNA, 72 h; series mostly up to 28.7 µM
Summary of the method: as §1

CP237 = assay: as above; conditions: P. falciparum in erythrocytes, SYBR Green DNA, 72 h; series mostly up to 28.7 µM
Summary of the method: as §1

CP247 = assay: as above; conditions: P. falciparum in erythrocytes, SYBR Green DNA, 72 h; series mostly up to 28.7 µM
Summary of the method: as §1

CP250 = assay: as above; conditions: P. falciparum in erythrocytes, SYBR Green DNA, 72 h; series mostly up to 28.7 µM
Summary of the method: as §1

CP252 = assay: as above; conditions: P. falciparum in erythrocytes, SYBR Green DNA, 72 h; series mostly up to 28.7 µM
Summary of the method: as §1

CP265 = assay: as above; conditions: P. falciparum in erythrocytes, SYBR Green DNA, 72 h; series mostly up to 28.7 µM
Summary of the method: as §1

CP335 = assay: as above; conditions: P. falciparum in erythrocytes, SYBR Green DNA, 72 h; series mostly up to 28.7 µM
Summary of the method: as §1

DIV30 = assay: as above; conditions: P. falciparum in erythrocytes, SYBR Green DNA, 72 h; series mostly up to 28.7 µM
Summary of the method: as §1

PAD = assay: as above; conditions: P. falciparum in erythrocytes, SYBR Green DNA, 72 h; series mostly up to 28.7 µM
Summary of the method: as §1

PC15 = assay: as above; conditions: P. falciparum in erythrocytes, SYBR Green DNA, 72 h; series mostly up to 28.7 µM
Summary of the method: as §1

SC27B = assay: as above; conditions: P. falciparum in erythrocytes, SYBR Green DNA, 72 h; series mostly up to 28.7 µM
Summary of the method: as §1

TAB109 = assay: as above; conditions: P. falciparum in erythrocytes, SYBR Green DNA, 72 h; series mostly up to 28.7 µM
Summary of the method: as §1

TAB113 = assay: as above; conditions: P. falciparum in erythrocytes, SYBR Green DNA, 72 h; series mostly up to 28.7 µM
Summary of the method: as §1

7G8 = assay: as above; conditions: P. falciparum in erythrocytes, SYBR Green DNA, 72 h; series mostly up to 28.7 µM
Summary of the method: as §1

SMILES: Cn1cc(C(=O)[C@@H]2CCc3[nH]cnc3C2)c2ccccc21
- Potency [1]: inactive
- Potency [2]: inactive
- Potency (3D7): inactive
- Potency (AA1029): inactive
- Potency (AS120): inactive
- Potency (ATS189): inactive
- Potency (ATS95): inactive
- Potency (CP237): inactive
- Potency (CP247): inactive
- Potency (CP250): inactive
- Potency (CP252): inactive
- Potency (CP265): inactive
- Potency (CP335): inactive
- Potency (DIV30): inactive
- Potency (PAD): inactive
- Potency (PC15): inactive
- Potency (SC27B): inactive
- Potency (TAB109): inactive
- Potency (TAB113): inactive

SMILES: Cc1cnc(NC(=O)C2C(=O)c3ccccc3S(=O)(=O)N2C)s1 (configuration not stated)
- Potency [2]: inactive
- Potency (3D7): inactive
- Potency (AA1029): inactive
- Potency (AS120): inactive
- Potency (ATS189): inactive
- Potency (ATS95): inactive
- Potency (CP237): inactive
- Potency (CP247): inactive
- Potency (CP250): inactive
- Potency (CP252): inactive
- Potency (CP265): inactive
- Potency (CP335): inactive
- Potency (DIV30): inactive
- Potency (PAD): inactive
- Potency (PC15): inactive
- Potency (SC27B): inactive
- Potency (TAB109): inactive
- Potency (TAB113): inactive

SMILES: CC(C)(C)NC[C@H](O)CSc1nc(-c2ccc(C(N)=O)s2)cs1
- Potency [1]: inactive
- Potency [2]: inactive
- Potency (3D7): inactive
- Potency (AA1029): inactive
- Potency (AS120): inactive
- Potency (ATS189): inactive
- Potency (ATS95): inactive
- Potency (CP237): inactive
- Potency (CP247): inactive
- Potency (CP250): inactive
- Potency (CP252): inactive
- Potency (CP265): inactive
- Potency (CP335): inactive
- Potency (DIV30): inactive
- Potency (PAD): inactive
- Potency (PC15): inactive
- Potency (SC27B): inactive
- Potency (TAB109): inactive

SMILES: CCCSS/C(CCO)=C(/C)N(C=O)Cc1cnc(C)nc1N
- Potency [1]: inactive
- Potency [2]: 10.2 µM (active)
- Potency (3D7): inactive
- Potency (AA1029): inactive
- Potency (AS120): inactive
- Potency (ATS189): inactive
- Potency (ATS95): inactive
- Potency (CP237): inactive
- Potency (CP247): inactive
- Potency (CP250): inactive
- Potency (CP252): inactive
- Potency (CP265): inactive
- Potency (CP335): inactive
- Potency (DIV30): inactive
- Potency (PAD): inactive
- Potency (PC15): inactive
- Potency (SC27B): inactive
- Potency (TAB109): inactive
- Potency (TAB113): inactive

SMILES: C=C1/C(=C\C=C2/CCC[C@]3(C)[C@@H]([C@H](C)/C=C/[C@@H](O)C4CC4)CC[C@@H]23)C[C@@H](O)C[C@@H]1O
- Potency [2]: 10.2 µM (active)
- Potency (3D7): inactive
- Potency (AA1029): inactive
- Potency (ATS189): inactive
- Potency (ATS95): inactive
- Potency (CP237): inactive
- Potency (CP247): inactive
- Potency (CP252): inactive
- Potency (CP335): inactive
- Potency (DIV30): inactive
- Potency (PAD): inactive
- Potency (PC15): inactive
- Potency (SC27B): inactive
- Potency (TAB109): inactive
- Potency (TAB113): inactive

SMILES: C[C@]12CCC(=O)C=C1[C@@H]1C[C@H]1[C@H]1[C@@H]3[C@@H]4C[C@H]4[C@@]4(CCC(=O)O4)[C@@]3(C)CC[C@@H]12
- Potency [1]: inactive
- Potency (AA1029): inactive
- Potency (AS120): inactive
- Potency (ATS189): inactive
- Potency (ATS95): inactive
- Potency (CP237): inactive
- Potency (CP247): inactive
- Potency (CP250): inactive
- Potency (CP252): inactive
- Potency (CP265): inactive
- Potency (CP335): inactive
- Potency (PC15): inactive
- Potency (SC27B): inactive
- Potency (TAB109): inactive
- Potency (TAB113): inactive

SMILES: C#C[C@]1(O)CC[C@H]2[C@H]3[C@H](CC[C@@]21C)C1=C(CC(=O)CC1)C[C@@H]3C
- Potency (3D7): inactive
- Potency (AA1029): inactive
- Potency (AS120): inactive
- Potency (ATS189): inactive
- Potency (ATS95): inactive
- Potency (CP237): inactive
- Potency (CP250): inactive
- Potency (CP252): inactive
- Potency (CP265): inactive
- Potency (CP335): inactive
- Potency (PAD): inactive
- Potency (PC15): inactive
- Potency (SC27B): inactive
- Potency (TAB109): inactive
- Potency (TAB113): inactive

SMILES: CC1=C[C@@H](O)CC(C)(C)[C@@H]1/C=C/C(C)=C/C=C/C(C)=C/C=C/C=C(C)/C=C/C=C(C)/C=C/C1=C(C)C[C@H](O)CC1(C)C
- Potency (3D7): 10 µM (active)
- Potency (7G8): 10 µM (active)
- Potency (ATS189): inactive
- Potency (CP250): inactive
- Potency (CP252): inactive
- Potency (TAB109): inactive

SMILES: C/C(=C(/CCOC(=O)C(C)C)SS/C(CCOC(=O)C(C)C)=C(\C)N(C=O)Cc1cnc(C)nc1N)N(C=O)Cc1cnc(C)nc1N
- Potency [1]: inactive
- Potency (3D7): inactive
- Potency (7G8): inactive
- Potency (AA1029): inactive
- Potency (AS120): inactive
- Potency (ATS189): inactive
- Potency (ATS95): inactive
- Potency (CP237): inactive
- Potency (CP247): inactive
- Potency (CP250): inactive
- Potency (CP252): inactive
- Potency (CP265): inactive
- Potency (CP335): inactive
- Potency (DIV30): inactive
- Potency (PAD): inactive
- Potency (PC15): inactive
- Potency (SC27B): inactive
- Potency (TAB109): inactive
- Potency (TAB113): inactive

SMILES: CC1=C(C/C=C(\C)CCCC(C)CCCC(C)CCCC(C)C)C(=O)c2ccccc2C1=O (configuration not stated)
- Potency (3D7): 8.91 µM (active)
- Potency (7G8): 8.91 µM (active)
- Potency (CP247): inactive
- Potency (CP250): inactive
- Potency (CP252): inactive
- Potency (CP335): 12 µM (active)
- Potency (DIV30): inactive
- Potency (PAD): 7.94 µM (active)
- Potency (TAB113): 8.91 µM (active)

SMILES: C[C@H](CN1c2ccccc2Sc2cccnc21)N(C)C
- Potency [1]: inactive
- Potency [2]: inactive
- Potency (AA1029): 7.94 µM (active)
- Potency (AS120): 11.2 µM (active)
- Potency (ATS189): 5.01 µM (active)
- Potency (ATS95): 11.2 µM (active)
- Potency (CP237): 2 µM (active)
- Potency (CP247): 3.98 µM (active)
- Potency (CP252): 11.2 µM (active)
- Potency (CP335): 6.01 µM (active)
- Potency (SC27B): 8.91 µM (active)
- Potency (TAB109): 7.08 µM (active)
- Potency (TAB113): 12.6 µM (active)

SMILES: CC1=C(c2ccc(NN=C(C#N)C#N)cc2)NNC(=O)C1
- Potency [2]: inactive
- Potency (3D7): inactive
- Potency (AA1029): inactive
- Potency (AS120): inactive
- Potency (ATS189): inactive
- Potency (ATS95): inactive
- Potency (CP237): inactive
- Potency (CP250): inactive
- Potency (CP252): inactive
- Potency (CP265): inactive
- Potency (CP335): inactive
- Potency (DIV30): inactive
- Potency (PAD): inactive
- Potency (PC15): inactive
- Potency (SC27B): inactive
- Potency (TAB109): inactive

SMILES: OCC(O)C(O)C(O)C(O)CO (configuration not stated)
- Potency [1]: inactive
- Potency [2]: inactive
- Potency (3D7): inactive
- Potency (7G8): inactive
- Potency (AA1029): inactive
- Potency (AS120): inactive
- Potency (ATS189): inactive
- Potency (ATS95): inactive
- Potency (CP237): inactive
- Potency (CP247): inactive
- Potency (CP250): inactive
- Potency (CP252): inactive
- Potency (CP265): inactive
- Potency (CP335): inactive
- Potency (DIV30): inactive
- Potency (PAD): inactive
- Potency (PC15): inactive
- Potency (SC27B): inactive
- Potency (TAB109): inactive
- Potency (TAB113): inactive
